Only a selection was taken, and hits are over-represented in it overall.
HT1080-NT tox: kills 2HG-producing HT-1080-NT fibrosarcoma cells. HT-1080-NT fibrosarcoma viability, CellTiter-Glo ATP luminescence, 48 h. Potency, µM (highest dose often 46.1 µM), for inactives: top-dose activity, negative = less viability, most hits filed as cytotoxic. actives 1.6% (n = 360,000). AID 686970;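 further: NT is the 2HG producing partner of a matched IDH1 knockdown line; potency means the concentration at half of the fitted maximal effect; 0% = DMSO-treated cells and -100% = media-only wells without cells; nearly all actives have a fitted effect of over 55% in size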
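Viability by CellTiter-Glo luminescence after 48 h compound exposure at 37C of HT-1080-NT cells (750/well, RPMI, 5% FBS). % activity scaled between DMSO wells and medium-only wells, then curve-fitted and categorized by curve class.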
IL1B secr inh: inflammasome signaling inhibition, IL-1 beta readout. THP-1 LPS/ATP IL-1B secretion, AlphaLISA, 16 h; active compounds read low. activity change, % at 57.5 µM. actives 4.7% (n = 360,000); in the data active means activity change below about -50%; inconclusive means mostly about -30% to -49%
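Secreted IL-1B measured by AlphaLISA bead assay after 16 h compound exposure of THP-1 cells; compounds (final up to 57.5 uM) added 1 h before LPS (250 ng/mL) and ATP (1.25 mM) stimulation; lower signal means less secretion.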
DT40 TDP1 no CPT: qHTS for Inhibitors of human tyrosyl-DNA phosphodiesterase 1 (TDP1): qHTS in cells in absence of CPT; DT40 Tdp1-/- hTDP1 cells, no CPT, ATP luminescence, 48 h; Potency, µM (doses to about 46.2 µM), without a hit: at the highest dose activity change, negative = growth inhibition, usual class: inhibitors; actives 15% (n = 420,000); AID 686978, 2013; further: potency means the concentration at half of the fitted maximal effect; nearly all actives have a fitted effect of over 55% in size
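Chicken DT40 Tdp1-/- cells complemented with human TDP1, screened without camptothecin (DMSO vehicle only), 400 cells/well. Compounds pin-transferred, cells incubated at 37 °C for at least 48 hr. Growth read as ATP-dependent luminescence (CellTiter-Glo, 30 min at RT).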
DT40 TDP1 CPT: growth inhibition of DT40 Tdp1-/-;hTDP1 cells with camptothecin (screen for TDP1 inhibitors) | chicken DT40 Tdp1-/-;hTDP1 cells + 20 nM CPT, ATP luminescence, 48 h | Potency, µM (top dose mostly 46.2 µM), inactives show at the top dose activity change, negative = growth inhibition, hits mostly inhibitors | actives 12% (n = 420,000) | AID 686979; further: potency means the concentration at half of the fitted maximal effect; nearly all actives have a fitted effect of over 55% in size
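Cell growth measured by CellTiter-Glo luminescence after a minimum 48 h, 37 C compound exposure with 20 nM CPT in Tdp1-knockout DT40 cells stably expressing hTDP1, seeded 400/well; qHTS titration format.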
ALOX12 inh: inhibitors of human 12S-lipoxygenase ALOX12. Potency, µM (series often up to 108 µM), for inactives: at the highest dose activity change, negative = inhibition, usual class: inhibitors. purified 12hLO, xylenol orange hydroperoxide absorbance. AID 1671190. actives 1.1% (n = 580,000). P18054; further: potency means the concentration at half of the fitted maximal effect
Target sequence (P18054 whole entry, looked up): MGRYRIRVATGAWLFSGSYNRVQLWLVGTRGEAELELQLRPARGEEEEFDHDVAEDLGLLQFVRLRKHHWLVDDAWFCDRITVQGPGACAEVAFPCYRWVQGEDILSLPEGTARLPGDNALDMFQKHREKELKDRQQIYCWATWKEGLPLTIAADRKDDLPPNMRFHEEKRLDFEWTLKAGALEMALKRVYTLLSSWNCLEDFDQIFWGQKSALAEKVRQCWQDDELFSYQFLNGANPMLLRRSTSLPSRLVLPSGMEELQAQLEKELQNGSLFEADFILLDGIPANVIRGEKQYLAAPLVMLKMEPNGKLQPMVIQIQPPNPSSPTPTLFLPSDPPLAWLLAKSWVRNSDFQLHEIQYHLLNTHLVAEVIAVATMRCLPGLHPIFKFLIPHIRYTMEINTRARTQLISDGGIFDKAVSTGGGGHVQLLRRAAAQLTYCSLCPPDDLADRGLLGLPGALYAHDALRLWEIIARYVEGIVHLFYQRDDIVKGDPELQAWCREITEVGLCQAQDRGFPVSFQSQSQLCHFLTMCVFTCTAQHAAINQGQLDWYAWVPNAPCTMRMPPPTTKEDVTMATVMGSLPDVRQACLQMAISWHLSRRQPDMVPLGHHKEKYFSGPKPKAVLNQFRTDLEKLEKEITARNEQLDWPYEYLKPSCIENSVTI
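Hydroperoxide product was detected by ferrous iron/xylenol orange as the 573 to 405 nm absorbance ratio. Arachidonic acid at 40 uM (final) was turned over for 30 min at room temperature by 150 nM human 12hLO, pH 7.0 Hepes buffer, after 15 min compound preincubation.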
HT1080 IDH1KD tx: kills HT-1080 cells with IDH1 knockdown | HT-1080 IDH1 knockdown viability, ATP luminescence, 48 h | Potency, µM (titrated, usually from 46.1 µM), inactives show at the top dose activity, negative = toxicity, actives largely listed as cytotoxic | actives 2% (n = 360,000) | AID 686971;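 further: potency means the concentration at half of the fitted maximal effect; 0% = DMSO wells and -100% = cell-free medium wells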
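Luminescent ATP read-out (CellTiter-Glo, 10 min at room temperature) after 48 h compound exposure at 37 °C gave viability of IDH1-knockdown HT-1080 cells. Activity was normalised to DMSO and cell-free wells, then fitted as concentration-response curves.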
* marks the source's active call; other numbers are inactive results; ? = inconclusive; · = no result shown; [ ] = dose if it differs, or a comment. Unless noted, the call rests on the fitted dose curve; in most records, active means well fitted curve in the direction sought with a large enough effect; inconclusive means small, poorly fitted or top-dose-only effect, or another doubt; inactive means no such curve, though single readings can be large; an effect the other way counts as inactive or inconclusive. Unless noted, on the % scale 0 is the no-effect control and ±100 the full control effect.

SMILES	HT1080-NT tox	IL1B secr inh	DT40 TDP1 no CPT	DT40 TDP1 CPT	ALOX12 inh	HT1080 IDH1KD tx
Cc1nc(-c2ccncc2)[nH]c(=O)c1CC(=O)N(C)C1CCCCC1	·	·	·	·	-27%	·
O=C(CSc1ccccn1)Nc1ccc2c(c1)OCCO2	-2%	-8	-27%	15%	109%	9%
COc1ccc(CNc2nc(SCc3cc(=O)n4cc(Cl)ccc4n3)nc3ccccc23)cc1	-1%	19	21µM*	13µM*	-7%	-4%
C[C@H](C(=O)N1Cc2ccccc2CC2(CCN(C)C2)C1)c1ccccc1 (stereo partly specified)	·	·	·	·	6%[6.33 µM]	·
COc1ccccc1N1CCN(C(=O)C(OC)c2ccccc2)CC1=O (stereo unspecified)	·	·	·	·	6%	·
O=c1[nH]c2ccccc2nc1NCc1ccccc1	-5%	-24	-17%	9%	13%	-15%
CN(CC(=O)Nc1ccc(Cl)c(C(F)(F)F)c1)C(=O)C1CCC1	-2%	-6	?	?	?	3%
Fc1cccc(-c2nn[nH]n2)c1	8%	9	1%	-3%	25µM*	8%
CN(Cc1ccccc1)C(=O)c1ccc(Nc2nc(C(N)COCc3ccccc3)cs2)nc1 (stereo unspecified)	23µM*	?	?	?	1%	?
Cc1ccc([C@@H]2CC=C(C(=O)O)[C@H](c3ccc(C(C)(C)C)cc3)N2S(=O)(=O)c2ccc(C)cc2)cc1	?	2	?	?	-94%	?
COc1ccc(OC)c(S(=O)(=O)N2CCC(c3ncc(C)n3C(C)C)C2)c1 (stereo unspecified)	·	·	·	·	50%	·
CCN1CCN(C(=O)Cn2ncc3c4ccccc4n(Cc4ccccc4F)c3c2=O)CC1	·	·	18µM*	15µM*	-17%	·
COc1ccc(C(=O)C(CN2CCOCC2)c2ccccc2)cc1 (stereo unspecified)	7.1µM*	-99*	3.3µM*	2.9µM*	-25%[57.4 µM]	2µM*
CN(Cc1cccc(C(F)(F)F)c1)C(=O)c1ccc(F)cc1	·	·	·	·	32%[176 µM]	·
O=C(CCSc1nnc(NC2CC2)s1)Nc1ccccc1F	·	·	·	·	31%	·
O=C(Nc1ccccc1Cl)c1nc2ccccc2nc1N1CCCCC1	·	·	·	·	-25%	·
CN1OC[C@@H]2CN(Cc3cc(Cl)cc(Cl)c3)[C@H](c3cccc(Br)c3)C[C@@H]21	-18%	-27	21µM*	?	-5%	?
C[C@@H](c1ccccc1)N1C[C@H](COCc2ccccc2)Oc2cc(N3CCC[C@@H]3CO)ccc2S1(=O)=O	?	-12	?	?	?	?
COc1ccc(N(Cc2cccs2)C(=O)c2ccco2)cc1	·	·	?	23µM*	?	·
O=C(CC1SCCNC1=O)Nc1cc(Cl)ccc1Cl (stereo unspecified)	·	·	·	·	-29%	·
CN(CC(=O)Nc1ccccc1Br)C(=O)c1n[nH]c2ccccc12	?	16	-15%	-13%	3%	-12%
COc1ccc(CCNC(=O)c2ccc3c(c2)c(C)c(C)n3Cc2ccccc2)c(OC)c1OC	·	·	?	23µM*	-29%	·
CCc1cccc(NC(=O)CN2C(=O)NC3(CCCCCCC3)C2=O)c1	-28%	8	15µM*	10µM*	8%	?
CCOc1ccccc1CN1C[C@@H](CO)[C@H](NC(C)=O)C1	·	·	·	·	61%	·
Cc1ccc(-n2nc3ccc(N)cc3n2)cc1	-21%	24	2%	-20%	13%	-18%
SMILES	HT1080-NT tox	IL1B secr inh	DT40 TDP1 no CPT	DT40 TDP1 CPT	ALOX12 inh	HT1080 IDH1KD tx
CC(C)C(=O)NC1CCC(c2ccccc2)CC1 (stereo unspecified)	·	·	·	·	-28%	·
CCc1ccc(S(=O)(=O)N(C(=O)c2ccncc2)c2ccc(OC(=O)c3ccncc3)cc2)cc1	-13%	-61*	?	?	?	-4%
CCCCOCCCNC(=O)C[C@@H]1C[C@@]2(C(=O)OCC)CCC=C2N(Cc2ccc(Cl)cc2Cl)C1=O	?	-89*	15µM*	21µM*	-19%	?
O=C(C1=C[C@@H](c2coc3ccccc3c2=O)C[C@@H](OCc2ccc(CO)cc2)O1)N1CCN(Cc2ccccc2)CC1	-2%	?	?	18µM*	·	2%
c1ccc(Nc2cc3c(cn2)CN(Cc2cccs2)CCN3)cc1	·	·	·	·	-1%[176 µM]	·
CCC[N+](C)(C)c1ccc(/C=C/c2ccncc2)cc1	·	·	0.35µM*	0.35µM*	·	·
O=C(CSc1nnc(-c2ccc3c(c2)OCO3)o1)Nc1ncc(C(F)(F)F)cc1Cl	-1%	25	16µM*	?	434%	0%
O=C(CCc1ncc(-c2ccccc2F)o1)Nc1ccc(F)cc1	·	·	·	·	-15%	·
CC1CC(C)CN(C2CCCCC2NS(=O)(=O)c2ccc(Cl)cc2)C1 (stereo unspecified)	-4%	45	23µM*	?	1%	-10%
COC(=O)c1ccc2c(c1)nc1n2[C@@H](CNC2CCCCC2)COC1	·	·	·	·	26%[176 µM]	·
CCCCn1c(=O)c2c(O)cc(=O)oc2c2ccccc21	1%	42	?	-2%	?	7%
COc1ccccc1CC(=O)Nc1ccc(-c2noc(COc3ccc(Br)cc3)n2)cc1	?	-13	-27%	-18%	0%	?
CC(C)(C)c1cc(C(=O)NNc2cc(C(F)(F)F)ccc2Cl)n(Cc2ccccc2)n1	?	-80*	21µM*	?	21%	?
Oc1cccc(-c2nc3ccc4ccccc4c3c3c2CCC3)c1	?	0	21µM*	?	-23%	?
CCCCNC(=O)c1nc2cc(C)c(C)cc2nc1-c1cccc(OC(F)(F)F)c1	·	·	·	·	13%	·
CN(C(=O)c1cc(C2CC2)nc2ccccc12)c1ccccc1	·	·	·	·	-8%	·
COc1cccc(CNC(=O)Cn2nc3n(c2=O)CCCC3)c1OC	·	·	·	·	57%	·
Cc1ccc(-c2nnn(CC(=O)N(CC(=O)NC3CCCC3)c3ccc(F)c(Cl)c3)n2)o1	?	33	?	?	286%	16µM*
CC(C)c1nc(C#N)c(NCC(c2cccs2)N2CCOCC2)o1 (stereo unspecified)	·	·	·	·	11%	·
Cc1nc2sc(C#N)c(N)c2c(C)c1Cl	·	·	·	·	12%	·
c1ccc(C2[C@H]3CN(CC4CCCCC4)[C@H](c4ccccc4)C34CC2(c2cccnc2)C4)cc1 (stereo partly specified)	7%	-1	18µM*	23µM*	?	-4%
O=C(O)/C=C/c1cccc(Cl)c1	·	·	·	·	0%	·
